{
  "source": "PubChem BioAssay AID504912",
  "about": "(The Scripps Research Institute Molecular Screening Center, 2011)",
  "note": "The list shows a part of the results. Active and inactive are the calls of the source. No rule for the calls is given here.",
  "data": [
    {"experiment": "inverse agonists of MOR-DOR heterodimerization, counter-screen for HTR5A inverse agonist project, cell-based, luminescence (AID 504912);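 also: 0% = cells with DMSO and 100% = wells without cells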", "settings": "U2OS counter-screen cells, complementation luminescence; at 9.3 µM; stronger effect = higher value", "values": [
      {"smiles": "CCOC(=O)NC(=O)C(=CNc1cccc(OC)c1)C(=O)NC(=O)OCC", "inhibition": "-172% (inactive)"},
      {"smiles": "CCCCCCCCc1c(O)nc(-n2[nH]c(C)c(CCO)c2=O)[nH]c1=O", "inhibition": "-29.4% (inactive)"},
      {"smiles": "O=C(/C=C/c1ccc(Cl)c([N+](=O)[O-])c1)c1ccc(O)cc1", "inhibition": "-15.2% (inactive)"},
      {"smiles": "Cc1cc(C)n(-c2ccc(Cl)c(C(=O)O)n2)n1", "inhibition": "-60.3% (inactive)"},
      {"smiles": "COc1ccc(-c2nnc(SC(C)C(=O)NC3CC3)o2)cc1", "note": "(configuration not stated)", "inhibition": "-19.6% (inactive)"},
      {"smiles": "O=c1ccc2c(-c3ccccc3S(=O)(=O)O)c3ccc(O)c(O)c3oc-2c1O", "inhibition": "-10.2% (inactive)"},
      {"smiles": "Cc1noc(C)c1COc1cccc(C(=O)Nc2cccnc2)c1", "inhibition": "3.69% (inactive)"}
    ]}
  ]
}
